This passage reports inhibition results from PubChem BioAssay AID2540 (Sanford-Burnham Center for Chemical Genomics, 2010).

Molecules are shown by their SMILES. The whole screen tested about 330,000 compounds, of which about 4,100 (1.2%) were called active. No stated cut-off is given here; in the data, active means inhibition above about 50%; inactive means the rest. The full list was thinned out, with actives kept by preference.

For the experiment, the target named is Sentrin-specific protease 8 (Homo sapiens) (UniProt Q96LD8). As to the kind of experiment: SENP8 protease inhibitors, primary screen, biochemical, luminescence (AID 2540). The note with it: purified SENP8, Z-RLRGG-aminoluciferin cleavage, at 10 µM, stronger effect = higher value.
Sequence of Sentrin-specific protease 8 (Homo sapiens) (Q96LD8 whole entry, looked up): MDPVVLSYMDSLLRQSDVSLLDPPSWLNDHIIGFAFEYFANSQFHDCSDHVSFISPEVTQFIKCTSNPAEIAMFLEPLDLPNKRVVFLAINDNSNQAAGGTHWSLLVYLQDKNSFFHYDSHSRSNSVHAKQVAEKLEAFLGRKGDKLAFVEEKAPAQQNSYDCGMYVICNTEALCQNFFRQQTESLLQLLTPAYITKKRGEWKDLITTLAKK
As to `Cc1cc(OC(=O)c2ccc(OC(C)C)cc2)c([N+](=O)[O-])c(=O)[nH]1`, the inhibition – broadly, the relative decrease from the control value, in per cent – was 1.33% (inactive).

Turning to `COc1ccc(CNc2c(CO)cnc3c2cnn3C)cc1`, the inhibition is 3.66% (inactive).

Regarding `CCOC(=O)c1sc(NC(=O)c2ccncc2)nc1C`, the inhibition was 88.2% (active).

On to `CC(=O)c1cccc(NC(=O)c2cc(C)nn2-c2ccccc2)c1`, for which the inhibition was -2.45% (inactive).

As for `CC(C)(CSc1nncn1/N=C/c1ccco1)NS(=O)(=O)c1ccc(Cl)cc1`, the inhibition is -9.04% (inactive).

On to `O=C(N/N=C/c1ccc(OC(=O)c2ccccc2Cl)cc1)c1ccc(O)cc1`, for which the inhibition is 1.64% (inactive).

In the case of `Cc1ccc(/C=C2/SC(=S)N(CCC(=O)NCCCN3CCOCC3)C2=O)cc1`, the inhibition is -1.52% (inactive).

For `CC(C)n1cnc2c(NCc3ccccc3)cc(N[C@@H](CO)Cc3ccccc3)cc21`, the inhibition was 72.8% (active).

With `CNc1nc(Nc2ccc(C)c(Cl)c2)nc(N)c1[N+](=O)[O-]`, the inhibition was 96.8% (active).

Take `O=[N+]([O-])c1ccc(C=Nc2ccc(Cl)cc2Cl)s1`: the inhibition was 59.6% (active).

Consider `CC(=C/c1ccccc1)/C=N/NC(=O)c1cc(C)oc1C`, for which the inhibition was 73.3% (active).

For the molecule `O=C(NCCc1cccc(F)c1)C1CCCN(c2nc3ccccc3s2)C1` (configuration not stated), the inhibition was 12.2% (inactive).

Take `Cc1ccc(CNC(=O)CCNS(=O)(=O)c2ccc(Br)s2)cc1`: the inhibition is -3.11% (inactive).

`CCn1cc(CN2CCC(C(=O)Nc3cccc(-c4cccc(Cl)c4)c3)CC2)c(C)n1`: the inhibition is -6.83% (inactive).

Regarding `CCN1C(=NCc2ccc(OC)cc2)N[C@@H](CCc2ccccc2)[C@H](C(=O)NCc2ccc(OC)cc2)[C@H]1C`, the inhibition was -2.38% (inactive).

For the molecule `CC(=O)NNc1cc(=O)c2c(=O)n(C)c(=O)n(C)c2[nH]1`, the inhibition is 5.83% (inactive).

`CCOC(=O)C1=C(NC(=S)NC(=O)c2ccccc2)c2ccccc2CC1(C)C`: the inhibition is -5.5% (inactive).

Turning to `CC(=NCc1ccco1)c1c(C(F)(F)F)[nH]n(-c2nc3ccccc3s2)c1=O`, the inhibition was 94.7% (active).

Take `c1ccc(CCc2nc(-c3ccncc3)no2)cc1`: the inhibition was -9.99% (inactive).

Take `Cc1sc(NC(=S)NC(=O)c2cccs2)nc1-c1ccc(CC(C)C)cc1`: the inhibition is 13.2% (inactive).

Turning to `CN(CCOc1ccccc1)Cc1nc2cc(Cl)ccc2c(=O)[nH]1`, the inhibition was 0.32% (inactive).

With `CCOC(=O)c1cnc2sccn2c1=O`, the inhibition is -2.74% (inactive).

For `CC(C)NC(=O)/C(C#N)=C\c1ccc(N(C)C)c(Br)c1`, the inhibition is -4.03% (inactive).

Regarding `CN=C(NC#N)NCCSCc1nc[nH]c1C`, the inhibition was -4.47% (inactive).

For `CCCCn1c(N)c(N(CC(C)C)C(=O)C2CSC3(C)CCC(=O)N23)c(=O)[nH]c1=O` (configuration not stated), the inhibition is -4.36% (inactive).

For the molecule `COc1cccc(C(=O)c2cc3ccc(O)cc3oc2=O)c1`, the inhibition was 96.9% (active).

Consider `CN(C)CCCN(C(=O)c1ccc(S(=O)(=O)N2CCCCCC2)cc1)c1nc2cc3c(cc2s1)OCCO3`, for which the inhibition is 6.61% (inactive).

`COc1ccc(-n2nnnc2CNC(=O)c2ccc3ccccc3c2)cc1`: the inhibition is -10.6% (inactive).

Turning to `COc1ccc(-c2cc3ccc(OCc4nn[nH]n4)cc3oc2=O)cc1`, the inhibition was 39.6% (inactive).

As for `Cc1ccc(NC(=O)c2cc(-c3ccccc3O)n[nH]2)cc1C`, the inhibition was -13.8% (inactive).

As to `Clc1ccc2c(c1)C1=C(C(c3ccncc3)O2)C(c2ccc(Br)cc2)n2ncnc2N1` (configuration not stated), the inhibition was -1.86% (inactive).

Turning to `O=C(NCCOc1ccccc1F)Nc1ccc(Br)cc1`, the inhibition is -3.32% (inactive).

Regarding `Cc1ccc(/C=N/NC(=S)NC2CCCCC2)o1`, the inhibition was -5.05% (inactive).

Turning to `CN(c1ccc2nc3ccccc3c(=O)n2n1)C1CCCCC1`, the inhibition was 92.6% (active).

On to `Cc1[nH]n(C(N)=S)c(=O)c1N=Nc1ccc(Cl)cc1Cl`, for which the inhibition was 95.6% (active).

Turning to `O=C(CCc1ccccc1)Nc1ccc(NC(=O)C2CC2)nc1`, the inhibition is -0.592% (inactive).

With `CCN(c1ccccc1)S(=O)(=O)c1cc2c(cc1C)n(C)c(=O)c(=O)n2C`, the inhibition was -13.5% (inactive).

As for `CCC1C/C(=C/c2cccs2)C(=O)/C(=C/c2cccs2)C1` (configuration not stated), the inhibition is -8.62% (inactive).

In the case of `COc1ccc(C2C3=C(OC(C)=O)c4ccccc4C3=Nc3c2c(=O)n(C)c(=O)n3C)cc1` (configuration not stated), the inhibition was 7.93% (inactive).

On to `O=C(N/N=C/c1ccc(Cl)c(Cl)c1)c1ccc2nc[nH]c2c1`, for which the inhibition is -2.15% (inactive).

As to `O=C(CCCCO)c1ccc(O)c(Cl)c1`, the inhibition is -4.6% (inactive).

On to `O=C(Cn1c(=S)nc2ccccn21)N1CCc2ccccc2C1`, for which the inhibition was 0.682% (inactive).

As for `COc1cc(/C=C2\Oc3ccc(C#Cc4ccc(O)cc4)cc3C2=O)cc(OC)c1`, the inhibition was 5.28% (inactive).

In the case of `O=C(NCc1cccnc1)c1cccc(-c2cc3ccccc3oc2=O)c1`, the inhibition is -8.55% (inactive).

Turning to `CCOC(=O)C1CCN(S(=O)(=O)c2ccc3c(c2)N(C)C(=O)CC(=O)N3C)CC1`, the inhibition was 2.4% (inactive).

As for `COc1cc(C2C(C(=O)c3cccs3)=C(O)C(=O)N2CCN2CCOCC2)ccc1OCCC(C)C` (configuration not stated), the inhibition was -3.6% (inactive).

In the case of `CCOC(=O)N1CCN(c2c(NCCN3CCN(c4ccccc4F)CC3)c(=O)c2=O)CC1`, the inhibition was -9.98% (inactive).

Take `CCC(CO)Oc1cc(NCc2ccccc2)c2ncn(C3CCCC3)c2c1` (configuration not stated): the inhibition was -0.274% (inactive).

As to `O=C(NN=Cc1ccc(N2CCOCC2)cc1)c1cc2ccccc2cc1O`, the inhibition is -1.63% (inactive).

Take `COc1cccc(-c2nc3cc(C)ccc3o2)c1`: the inhibition is 96.2% (active).

`CN1CCN(c2ncc3c(n2)CC(c2ccccc2F)CC3=O)CC1` (configuration not stated): the inhibition is -5.2% (inactive).

In the case of `CCOC(=O)C1(Cc2cccc(OC)c2)CCN(Cc2csc(C(C)=O)c2)CC1`, the inhibition was -11.2% (inactive).

As to `Cc1nc2ccc(C(=O)N/N=C/c3ccc(O)cc3)cc2[nH]1`, the inhibition was -3.65% (inactive).

In the case of `O=C(NCCCN1CCCC1=O)C(=O)NCC1OCCN1S(=O)(=O)c1ccc(Br)cc1` (configuration not stated), the inhibition was -0.009% (inactive).

With `O=C(Nc1cc(Cl)ccc1N1CCOCC1)c1ccc(N2CCCC2=O)cc1`, the inhibition is 6.24% (inactive).

With `COC(=O)c1c(NC(=O)c2ccccc2F)sc2c1C(C(=O)OC)CC2` (configuration not stated), the inhibition is -3.54% (inactive).

Turning to `COc1ccc(CCNc2cc(N3CCN(C(=O)c4ccccc4OC)CC3)ccc2[N+](=O)[O-])cc1OC`, the inhibition was -3.35% (inactive).
